High-throughput results (PubChem BioAssay)
HPGD inh = HPGD (human) dehydrogenase inhibition | P15428 | purified HPGD, NADH fluorescence kinetic, PGE2 substrate | Potency, µM, without a hit: at the highest dose activity change, negative = inhibition, usual class: inhibitors | 150,000 compounds, 4.3% hits | AID 894; active = well fitted inhibition curve with a large enough effect, not every such curve was filed as active; inconclusive = small, poorly fitted or top-dose-only effect, or another doubt; inactive = no such curve, though single readings can be large or run the other way; also: potency is read from the fitted curve at half-maximal effect; % is scaled to controls: 0 for no effect and ±100 for the full control effect
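20 nM HPGD preincubated 15 min at room temperature with compound in 50 mM Tris-HCl pH 8, 0.01% Tween 20. Started with 1 mM NAD+ and 30 uM prostaglandin E2; NADH fluorescence (360/450 nm) read 5 times over 30-s intervals, last minus first.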
CBFb RUNX1 block = CBF-beta/RUNX1 interaction disruption | AlphaScreen CBFb-His/RUNX1-biotin binding, biochemical | Potency, µM (doses to about 59.8 µM), inactives show top-dose activity, negative = inhibition, most hits filed as inhibitors | 230,000 tested, under 10 active; also: % of control where 0% means no effect
Target sequence (Q01196 whole entry, looked up): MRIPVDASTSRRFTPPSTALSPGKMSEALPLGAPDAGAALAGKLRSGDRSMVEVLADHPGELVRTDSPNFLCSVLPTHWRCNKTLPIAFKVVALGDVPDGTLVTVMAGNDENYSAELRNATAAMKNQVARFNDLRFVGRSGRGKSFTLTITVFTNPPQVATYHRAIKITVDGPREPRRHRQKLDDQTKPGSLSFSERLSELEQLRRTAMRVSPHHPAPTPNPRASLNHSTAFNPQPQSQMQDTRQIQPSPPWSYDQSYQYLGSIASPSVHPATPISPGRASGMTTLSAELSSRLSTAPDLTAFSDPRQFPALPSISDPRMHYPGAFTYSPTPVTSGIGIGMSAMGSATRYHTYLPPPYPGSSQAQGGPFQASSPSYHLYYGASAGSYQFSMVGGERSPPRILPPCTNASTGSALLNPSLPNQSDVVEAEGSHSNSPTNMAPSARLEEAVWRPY
Target sequence (Q13951 whole entry, looked up): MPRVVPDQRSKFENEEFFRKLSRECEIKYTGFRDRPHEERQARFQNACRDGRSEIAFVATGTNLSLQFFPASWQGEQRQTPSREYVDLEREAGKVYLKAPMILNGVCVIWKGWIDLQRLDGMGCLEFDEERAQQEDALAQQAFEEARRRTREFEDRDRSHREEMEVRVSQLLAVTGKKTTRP
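AlphaScreen binding: CBFb-His and RUNX1-biotin (30 nM each) preincubated 20 min, compound added for 15 min, then nickel and streptavidin beads for 90 min, all at room temperature. Disruption of the interaction by any mechanism counts as activity.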
ALDH1A1 block = ALDH1A1 (human) enzyme inhibition; P00352; Potency, µM (doses to about 75.3 µM), inactives show top-dose activity, negative = inhibition, usual class: inhibitors; 220,000 compounds, 7.3% hits; Purified ALDH1A1, NADH fluorescence, propionaldehyde substrate; active = well fitted inhibition curve with a large enough effect, not every such curve was filed as active; inconclusive = small, poorly fitted or top-dose-only effect, or another doubt; inactive = no such curve, though single readings can be large or run the other way;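 also: potency is read from the fitted curve at half-maximal effect; plate controls were no enzyme wells and a reference inhibitor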
HTT ATP protect = protects HTT-Q103 PC12 cells, measured by ATP. PC12 HTT-Q103 induced, cytoprotection, ATP luminescence, 40 h. 230,000 compounds, 0.14% hits. Potency, µM (highest dose often 56.4 µM), without a hit: cytoprotection (ATP increase), most hits filed as activators; also: potency is read from the fitted curve at half-maximal effect; % of control where 0% means no effect; nearly all actives have a fitted effect of over 45% in size
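Readout: ATPlite luminescence (ATP level). Model: stable PC12, inducible Htt exon1 Q103-GFP. Inducer: tebufenozide, 100 nM final. Compounds: dose series. No G418 in medium.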
HttQ103 aggreg = reduces HttQ103-GFP aggregates in PC12 cells; 220,000 compounds, 1.1% hits; PC12 HttQ103-GFP aggregates, Acumen cytometry, 40 h; Potency, µM (top dose mostly 46.1 µM), for inactives: at the top dose activity change, negative = inhibition, actives largely listed as inhibitors; also: potency is read from the fitted curve at half-maximal effect; % is scaled to controls: 0 for no effect and ±100 for the full control effect; nearly all actives have a fitted effect of over 60% in size
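Multiplexed with ATP-based cell death, this channel scores GFP aggregates in PC12 cells expressing inducible HTTex1-Q103-GFP. Induction used 100 nM tebufenozide; compounds were tested in concentration series.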
PNC assembly inh = inhibitors of perinucleolar compartment assembly; PC3M PTB-GFP, PNC prevalence imaging, 16 h; stronger effect = lower value; 140,000 compounds, 3.1% hits; AID 2417; activity change (PNC), negative = inhibition, % at 10 µM;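 active = readout at or below -70, meaning at least 70% loss of cells showing the perinucleolar compartment, a nuclear body marking cancer cells; inconclusive = readout between -30 and a set limit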;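 also: plate controls were DMSO wells for no effect and camptothecin positive control wells for full effect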
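PC3M cells stably expressing PTB-GFP, 750–1000 cells/well, treated 16 h at 37 °C with compound (23 nl of library stock), in duplicate. After paraformaldehyde fixation and Hoechst stain, imaged at 20x; PNC prevalence scored by image analysis.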
An asterisk follows results filed as active; u = inconclusive; x = not tested or not shown; [ ] = remark or other dose. An excerpt weighted towards active compounds, which were near 11% of everything screened. Unless noted, calls follow the shape of the dose curve; as a rule, active = well fitted curve in the direction sought with a large enough effect; inconclusive = small, poorly fitted or top-dose-only effect, or another doubt; inactive = no such curve, though single readings can be large; an effect the other way counts as inactive or inconclusive.

SMILES	HPGD inh	CBFb RUNX1 block	ALDH1A1 block	HTT ATP protect	HttQ103 aggreg	PNC assembly inh
Cc1ccc(NC(=S)N(C)Cc2cn(C)c3ccccc23)cc1	-3%	11%	2%	8%[10 µM]	35µM*	u
CCOc1ccc(NC(=O)C(C)O)c(NS(=O)(=O)c2ccc(CCNC(C)=O)cc2)c1 (configuration not stated)	-2%	1%	u	1%	0%	21
COc1ccc(C(C)=O)cc1CN(C)C	-4%	3%	8.9µM*	-7%	2%	-2
COc1ccc2c(c1OC)C(=O)OC2CC(=O)c1ccc(O)cc1 (configuration not stated)	25µM*	3%	28µM*	-6%	14%	u
COc1ccc(C(C)=O)cc1CSc1nnc(C)s1	18µM*	5%	u	-16%	-14%	-3
CCOc1ccc(-n2c(C)nc3cc(C(=O)NCc4ccco4)ccc32)cc1	8.9µM*	-5%	u	-10%	-1%	65
C1CCc2c(nnc3c2-c2nonc2CC3)C1	1%	6%	u	2%	13%	-16
COC(=O)C1=C(C)OC(N)=C(C#N)C1c1ccc(OC)c(CSc2ccccn2)c1 (configuration not stated)	-18%	6%	u	6%[10 µM]	-3%	-87*
COCCCNC(=O)c1ccc(NC(C)=O)cc1	x	-8%	-2%	30%[10 µM]	18%	x
COc1ccc(-c2csc(NCc3ccco3)n2)cc1	-18%	-22%	u	-94%[10 µM]	8%	28
CC(C)n1c(SCC(=O)N2CCCc3ccccc32)nc2c1c(=O)n(C)c(=O)n2C	x	x	x	14%[10 µM]	x	x
CCOC(=O)C1CCN(C(=O)Nc2cc(Cl)cc(Cl)c2)CC1	x	18%	x	-7%[10 µM]	-15%[9.22 µM]	x
O=C(N/N=C\c1cn(-c2ccccc2)nc1-c1ccccc1)c1ccc(Br)o1	u	-7%	u	-49%	25µM*	-19
C#CCNC(=O)C1CCN(c2ccc(S(=O)(=O)N3CCOCC3)cc2Cl)CC1	x	1%	-3%	-8%[10 µM]	1%[9.22 µM]	x
COc1ccc2c(C(=O)CN(C)C3CCCCC3)c[nH]c2c1	-15%	-1%	u	1%[10 µM]	-16%	-100*
COc1ccc(-n2c(C)nc3cc(C(=O)NCc4ccco4)ccc32)cc1	8.9µM*	-9%	u	-25%	-11%	16
CO[C@@H]1/C=C\O[C@]2(C)Oc3c(C)c(O)c4c(O)c(c(CN5CCN(C)CC5)c(O)c4c3C2=O)NC(=O)/C(C)=C\C=C[C@@H](C)[C@@H](O)[C@H](C)[C@@H](O)[C@H](C)[C@H](OC(C)=O)[C@@H]1C	x	x	x	-15%[10 µM]	x	x
C[C@@H]1C(=O)O[C@H]2[C@@H](O)[C@@]34[C@H]5C[C@H](C(C)(C)C)[C@@]36[C@H](OC(=O)[C@@H]6O)O[C@@]4(C(=O)O5)[C@@]12O	x	x	x	-2%	x	x
NS(=O)(=O)c1ccc2c(c1)C1C=CCC1C(C1CC=CCC1)N2 (configuration not stated)	-17%	-22%	u	-17%	4%	-28
Cc1ccc(S(=O)(=O)N2CCCOC2CNC(=O)C(=O)NCc2ccco2)cc1 (configuration not stated)	0%	1%	u	14%[10 µM]	33%	18
COC(=O)[C@@H]1CC[C@H](C)[C@@H](c2ccc(C)cc2)N1C(=O)c1ccc(/C=N\O[C@@H](C)CN2CCCc3nc(C)c(C)cc32)cc1	x	15%[13.1 µM]	10%[13.5 µM]	5%[10 µM]	x	x
CCOC(=O)C(C)(C)[C@H](O)C(C)C	0%	x	0%[13.5 µM]	-1%[10 µM]	x	x
CCOC(=O)c1c(C)c(C(=O)N2CCN(C(=O)c3ccco3)CC2)c(C)n1C	-6%	2%	13µM*	-26%	-11%	17
COCCCNC(=O)C1CCC(CNS(=O)(=O)c2ccc(Cl)cc2)CC1 (configuration not stated)	x	-5%	-12%	-23%	19%	x
